Test systems include SK-MEL-2 melanoma; SN12C renal; UO-31 renal; TK-10 renal; ACHN renal; CAKI-1 renal; MOLT-4 leukemia; SR leukemia; RPMI-8226 leukemia; OVCAR-5 ovarian; OVCAR-4 ovarian; SK-OV-3 ovarian; IGROV1 ovarian; OVCAR-3 ovarian; CCRF-CEM leukemia; HS 578T breast; NCI/ADR-RES ovarian; OVCAR-8 ovarian; A498 renal.
Assay in all cases: NCI-60 one-dose screen, 48 h (100 = growth as untreated, 0 = no growth, -100 = all killed)
Holding throughout (conditions): 10 µM unless noted

This note sets out measurements from PubChem BioAssay (NCI).

Each structure is given as a SMILES string. The panel holds about 83,000 compounds, 20% with a hit somewhere; the sample as a whole holds those more often.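 The endpoint reported here, percent growth, reads 100 for growth as untreated, 0 for no net growth and -100 for all cells dead.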 A number with no mark means an inactive call. Calls of active or inactive are those of the source. Rule for the calls: active = growth percent below 10; inactive = the rest.

Turning to `COc1ccc(-n2cnc3c(sc4ncc(Cl)cc43)c2=O)cc1`, the growth was 120% in the assay on SK-MEL-2 melanoma; 101% in the assay on SN12C renal; 5.62% (active) in the assay on UO-31 renal; 89.9% in the assay with TK-10 renal; 82.1% in the assay with ACHN renal; 86.6% in the assay with CAKI-1 renal. In addition, the growth was 96.6% with MOLT-4 leukemia; 71.2% with SR leukemia; 48.2% in the assay on RPMI-8226 leukemia; 98.6% with OVCAR-5 ovarian; 101% with OVCAR-4 ovarian; 84.8% in the assay with SK-OV-3 ovarian. In addition, the results for the growth in the assay on IGROV1 ovarian and in the assay on OVCAR-3 ovarian were 65.7% and 53.8%, respectively.
For the molecule `COc1ccc(NC(=O)c2cc3ccccc3nc2Nc2cc(OC)c(OC)c(OC)c2)cc1`, the growth is 89.2% with SK-MEL-2 melanoma; 69.7% with SN12C renal; 59.7% in the assay on UO-31 renal; 90.7% with TK-10 renal; 53% in the assay on ACHN renal; 70.2% in the assay with CAKI-1 renal. Further, the growth is 43.6% with CCRF-CEM leukemia; 49.2% in the assay with MOLT-4 leukemia; 56.6% in the assay with SR leukemia; 35.5% with RPMI-8226 leukemia; 92.4% with OVCAR-5 ovarian; 91.7% with SK-OV-3 ovarian. In addition, the growth was 87% with IGROV1 ovarian, 48% in the assay on OVCAR-3 ovarian, 79% with HS 578T breast and 43.2% in the assay with NCI/ADR-RES ovarian.
Consider `COc1ccc(/C=C\c2cc(OC)c(OC)c(OC)c2)c(NS(=O)(=O)c2ccc(C(C)(C)C)cc2)c1O`, for which the growth in the assay with SK-MEL-2 melanoma is -2.03% (active); with SN12C renal, 29.5%; in the assay on UO-31 renal it was 52.3%; in the assay on TK-10 renal, 50.8%; with ACHN renal it was 25.2%; with CAKI-1 renal, 24.4%. The growth is 20.6% in the assay with CCRF-CEM leukemia; 21.8% in the assay on MOLT-4 leukemia; 16.4% in the assay with SR leukemia; 21.9% with OVCAR-8 ovarian; 32.4% with OVCAR-5 ovarian; 28.2% with OVCAR-4 ovarian. The growth in the assay with SK-OV-3 ovarian was 31%; with IGROV1 ovarian it was 38.5%; with OVCAR-3 ovarian, 0.435% (active); with HS 578T breast it was 35.4%; with NCI/ADR-RES ovarian, 9.51% (active).
As for `COc1cc(OC)cc(-c2n[nH]nc2-c2ccc3c(c2)OCO3)c1`, the growth was 14.4% with SK-MEL-2 melanoma; 49.1% in the assay on SN12C renal; 44.9% in the assay on UO-31 renal; 59.5% in the assay on TK-10 renal; 42.7% in the assay with ACHN renal; 36.5% in the assay with CAKI-1 renal. In addition, the growth with CCRF-CEM leukemia was 10.4%; in the assay with MOLT-4 leukemia, 31.3%; with SR leukemia, 14.4%; in the assay on RPMI-8226 leukemia it was 26.2%; in the assay on OVCAR-8 ovarian, 28.6%; in the assay with OVCAR-5 ovarian it was 4.97% (active). Besides, the growth was 16.3% in the assay on SK-OV-3 ovarian; 39.5% in the assay with IGROV1 ovarian; 10% in the assay with OVCAR-3 ovarian; 12.1% in the assay with HS 578T breast; 3.37% (active) in the assay with NCI/ADR-RES ovarian.
Regarding `O=C(CNc1ccc(Cl)cc1)Nc1ccc(-c2nc3ccccc3s2)cc1`, the growth in the assay on SK-MEL-2 melanoma was 78.5%; in the assay on SN12C renal it was 46.8%; in the assay on UO-31 renal it was 65%; in the assay on TK-10 renal, 118%; in the assay with ACHN renal, 22.8%; in the assay on CAKI-1 renal, 20.2%. For the same molecule, the growth was 3.22% (active) in the assay on CCRF-CEM leukemia; 4.4% (active) in the assay on MOLT-4 leukemia; 11.5% with SR leukemia; 46% in the assay on RPMI-8226 leukemia; 66.4% with OVCAR-8 ovarian; 121% in the assay with OVCAR-5 ovarian. Besides, the growth in the assay with OVCAR-4 ovarian is 23.1%; with IGROV1 ovarian, 34.3%; in the assay with OVCAR-3 ovarian, 28.9%; in the assay with HS 578T breast, 84.1%; in the assay with NCI/ADR-RES ovarian, 64.5%.
`O=c1c2cccc3c(Nc4ccc(F)cc4)ccc(c32)c2nc3ccccc3n12`: the growth was 103% in the assay with SK-MEL-2 melanoma; 87.8% in the assay with SN12C renal; 49.2% in the assay on UO-31 renal; 75.3% with TK-10 renal; 87.9% in the assay with ACHN renal; 79.9% in the assay with CAKI-1 renal. The growth in the assay with CCRF-CEM leukemia is 94.1%; in the assay on MOLT-4 leukemia, 89.9%; in the assay with OVCAR-8 ovarian, 89.3%; in the assay with OVCAR-5 ovarian, 84.8%; in the assay on OVCAR-4 ovarian, 76%; in the assay on SK-OV-3 ovarian, 101%. Besides, the results for the growth in the assay with OVCAR-3 ovarian, with HS 578T breast and with NCI/ADR-RES ovarian were 94%, 73.6% and 91.4%, respectively.
As for `CN=S(=O)(NC(=O)c1ccc(Cl)cc1Cl)c1ccc(Br)s1` (stereo not drawn), the growth in the assay with SK-MEL-2 melanoma is 108%; in the assay with SN12C renal it was 105%; in the assay with UO-31 renal, 89.4%; with TK-10 renal, 106%; with ACHN renal, 102%; in the assay with A498 renal, 67.8%. Further, the growth in the assay on CCRF-CEM leukemia was 96.8%; with MOLT-4 leukemia, 93.3%; in the assay with SR leukemia it was 94.3%; in the assay on RPMI-8226 leukemia, 98%; with OVCAR-8 ovarian, 97.6%; with OVCAR-5 ovarian, 95.3%. The growth was 103% in the assay on OVCAR-4 ovarian; 111% with SK-OV-3 ovarian; 101% in the assay on IGROV1 ovarian; 109% in the assay on OVCAR-3 ovarian; 97.8% in the assay on HS 578T breast; 99.3% in the assay on NCI/ADR-RES ovarian.
On to `O=C1c2ccccc2C(=O)c2c1oc1oc3c(c(=O)c21)c(=O)n(-c1ccccc1)c1ccccc31`, for which the growth with SK-MEL-2 melanoma was 23.1%; in the assay with SN12C renal, 97.7%; with UO-31 renal, 49.2%; in the assay on TK-10 renal it was 64.2%; in the assay on ACHN renal it was 28.5%; in the assay with CAKI-1 renal, 69.2%. For the same molecule, the growth with CCRF-CEM leukemia is 17.8%; in the assay with MOLT-4 leukemia it was 16.1%; in the assay on SR leukemia, 11.4%; with OVCAR-8 ovarian it was 48.2%; in the assay with OVCAR-5 ovarian it was 88.7%; with OVCAR-4 ovarian it was 18.8%. For the same molecule, the growth in the assay with SK-OV-3 ovarian was 67.3%; in the assay with IGROV1 ovarian, 71.8%; in the assay on OVCAR-3 ovarian, 2.15% (active); in the assay on HS 578T breast it was 90.5%; in the assay with NCI/ADR-RES ovarian it was 90.3%.
In the case of `COc1cc(NC(=O)c2cc3ccccc3nc2Nc2ccc(F)cc2)cc(OC)c1OC`, the growth in the assay on SK-MEL-2 melanoma was 63.4%; in the assay on SN12C renal, 62.3%; with UO-31 renal it was 46.7%; in the assay with TK-10 renal, 65.3%; in the assay on ACHN renal it was 42.9%; with CAKI-1 renal, 52.4%. Further, the growth in the assay with CCRF-CEM leukemia is 42.1%; in the assay on MOLT-4 leukemia, 12.4%; with SR leukemia it was 35.7%; with RPMI-8226 leukemia it was 29.8%; in the assay with OVCAR-8 ovarian, 43.3%; in the assay on OVCAR-4 ovarian, 47.7%. Moreover, the growth in the assay with SK-OV-3 ovarian is 72.8%; in the assay on IGROV1 ovarian it was 54.5%; in the assay with OVCAR-3 ovarian, 36.2%; in the assay on HS 578T breast, 75.5%; with NCI/ADR-RES ovarian it was 39.7%.
